Luc counter: Kinase-Glo luciferase inhibition (counter-screen); Kinase-Glo luciferase, ATP luminescence, 8 min; Potency, µM (doses to about 38.3 µM), for the others: at the highest dose activity change, negative = inhibition, usual class: inhibitors; 0.28% of 200,000 active; Q27757; further: nearly all actives have a fitted effect of over 60% in size
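Inhibition of Kinase-Glo luciferase light generation was assessed at 10 uM ATP in pH 7.2 imidazole buffer, with luminescence measured after eight minutes at ambient temperature.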
RORg inh: ROR gamma (mouse) transcription inhibition; P51450; Drosophila S2 Gal4-RORgamma UAS-luciferase reporter, 20 h; Potency, µM (titrated, usually from 53.6 µM), inactives show at the top dose activity change, negative = inhibition, actives largely listed as inhibitors; 5.4% of 310,000 active; AID 2551; further: nearly all actives have a fitted effect of over 60% in size
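Luciferase reporter read in Schneider cells carrying Gal4-RORγ (mouse) and UAS-Photinus luciferase; cells given compound 1 h before 700 uM copper sulfate induction, then incubated 20 h at ambient temperature.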
VP16 counter: inhibits Gal4-VP16 luciferase reporter, ROR gamma counter-screen; Drosophila S2 Gal4-VP16 UAS-luciferase, luminescence, 20 h; Potency, µM (titrated, usually from 53.6 µM), for the others: top-dose activity, negative = inhibition, most hits filed as inhibitors; 3.5% of 310,000 active; AID 2546;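 further: Gal4-VP16 expression switched on by copper sulfate through the metallothionein promoter; nearly all actives have a fitted effect of over 50% in size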
Active calls of the source: *; ? = inconclusive; / = no result given. Rows were chosen to be rich in hits. Some 6.4% of all compounds tested hit in one or more screens of this group. The call rests on the fitted dose curve; in most records, active means well fitted curve in the direction sought with a large enough effect; inconclusive means small, poorly fitted or top-dose-only effect, or another doubt; inactive means no such curve, though single readings can be large; an effect the other way counts as inactive or inconclusive. On the % scale 0 is the no-effect control and ±100 the full control effect; potency means the concentration at half of the fitted maximal effect.

SMILES | Luc counter | RORg inh | VP16 counter
CN1CCC(=NNC(=O)CSc2ccc(Cl)cc2)CC1 | -1% | -8% | -9%
CCOC(=O)/C(=N\Nc1ccccc1Cl)N(C)C1CCCCC1 | 0% | 16% | -7%
CCc1c(C)sc(NC(=O)Cc2ccccc2OC)c1C(=O)N1CCOCC1 | / | -1% | -4%
CCOC(=O)C1CC2CC(C1)CN(C(=O)C1CCCCC1)C2 (stereo unspecified) | 0% | -10% | 13%
CC(C)(C)c1ccc(S(=O)(=O)NCC(=O)Nc2ccc(-c3nc4ccccc4s3)cc2)cc1 | -4% | 0% | ?
NS(=O)(=O)OCC(Cc1ccccc1)N1C(=O)c2ccccc2C1=O (stereo unspecified) | / | 0% | -5%
Cn1nccc1C(=O)Nc1ccc2c(c1)OCCO2 | 13µM* | -37% | -11%
Cc1ccc(NC(=S)Nc2ccc(F)cc2)cc1C | / | 7.1µM* | 7.1µM*
CCNC(=O)C/C(C)=N/NC(=O)C1CCCCC1 | -1% | 11µM* | ?
COCCN1CC(CNC(=O)c2cc(COc3ccc(C)c(C)c3)on2)CC1=O (stereo unspecified) | / | 28% | -4%
NS(=O)(=O)c1ccc(CCNC(=O)C(=O)C2C(=O)Nc3ccccc32)cc1 (stereo unspecified) | / | 12% | 2%
CCCSc1sc(C(=O)OC)c(-c2cccs2)c1C#N | / | -3% | 3%
N/C(=N\OC(=O)c1cc(Br)ccc1Cl)c1ccccn1 | -4% | -44% | ?
CC(C)[C@H](N)C(=O)NC[C@H]1CC[C@H](C(=O)N[C@@H](Cc2ccccc2)C(=O)O)CC1 | / | -7% | 0%
N#CCCN(Cc1cccnc1)C(=S)Nc1ccccc1Cl | 1% | 0% | 7%
COc1ccc(OC)c(/C=N/NC(=S)NCCc2ccccc2)c1 | / | 40µM* | 11µM*
CCCCC(=O)Nc1cccc(NC(=S)NC(=O)Cc2ccccc2)c1 | -3% | ? | -9%
COc1ccc(CC(=O)N/N=C(\C)CC(=O)NCc2ccco2)cc1OC | / | 0% | 2%
Cc1cc(Cl)ccc1N(CC(=O)NCc1ccccc1)S(C)(=O)=O | / | 25% | 0%
O=C(O)c1cccc(S(=O)(=O)N(Cc2ccccc2)c2cccc(C(F)(F)F)c2)c1 | / | -15% | 3%
CC1CCCC/C1=N\NC(=S)NCCc1ccccc1 (stereo unspecified) | 0% | 0.35µM* | 1.8µM*
Cc1cc(C(=O)CSc2nnc(N)s2)c(C)n1Cc1cccs1 | -1% | 8.9µM* | 11µM*
Cc1ccccc1-n1c(=S)[nH]c2nc3c(cc2c1=O)CCCC3 | 0% | 1.3µM* | 4.5µM*
CCCCNC(=S)Nc1ccc(F)cc1 | / | 13µM* | ?
Cc1cccc2sc(NNC(=O)c3ccc(S(=O)(=O)N4CCc5ccccc5C4)cc3)nc12 | 2% | -32% | ?
